Experimental findings from PubChem BioAssay (NCATS) are described below.

The source made the active and inactive calls. A call without a number means that no potency is given here. Calls follow the shape of the dose curve; as a rule, active = well fitted inhibition curve with a large enough effect; inconclusive = small, poorly fitted or top-dose-only effect; inactive = flat fitted curve, though single readings scatter.
Potency is read from the fitted curve at half-maximal effect.

ATP-dependent DNA helicase Q1 (Homo sapiens), sequence (P46063 whole entry, looked up): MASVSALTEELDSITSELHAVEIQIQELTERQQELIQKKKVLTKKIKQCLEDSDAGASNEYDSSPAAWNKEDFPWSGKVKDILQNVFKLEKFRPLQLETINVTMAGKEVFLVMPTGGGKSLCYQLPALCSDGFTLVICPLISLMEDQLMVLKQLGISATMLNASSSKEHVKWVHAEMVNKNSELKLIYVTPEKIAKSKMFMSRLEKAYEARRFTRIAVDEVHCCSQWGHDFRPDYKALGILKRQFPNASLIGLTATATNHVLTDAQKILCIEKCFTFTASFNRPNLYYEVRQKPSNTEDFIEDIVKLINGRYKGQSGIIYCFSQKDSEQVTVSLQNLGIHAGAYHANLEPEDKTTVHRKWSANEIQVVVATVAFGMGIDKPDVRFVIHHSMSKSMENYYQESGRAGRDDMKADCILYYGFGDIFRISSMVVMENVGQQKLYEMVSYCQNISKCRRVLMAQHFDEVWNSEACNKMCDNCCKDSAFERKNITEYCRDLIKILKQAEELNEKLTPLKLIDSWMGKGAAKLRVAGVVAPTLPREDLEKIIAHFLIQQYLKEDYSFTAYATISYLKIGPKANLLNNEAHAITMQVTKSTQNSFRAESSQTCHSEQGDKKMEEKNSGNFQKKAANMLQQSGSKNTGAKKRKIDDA

The experiment deals with ATP-dependent DNA helicase Q1 (Homo sapiens) (UniProt P46063). Kind of experiment: qHTS Validation Assay for Inhibitors of RecQ-Like Dna Helicase 1 (RECQ1) (AID 2353). Particulars: recombinant RECQ1 helicase DNA unwinding assay; series mostly up to 25.6 µM. From the text:
Survival of cells and the faithful propagation of the genome depend on elaborate mechanisms of detecting and repairing DNA damage. Treatment of advanced cancer relies on radiation therapy or chemotherapy, which kill cancer cells by causing extensive DNA damage. It is often found, that cancer cells develop resistance to therapy through enhanced activity of DNA repair functions; this has led to an increased interest in developing drugs that interfere with DNA repair, which could sensitize cancer cells to conventional therapy.
This validation qHTS assay pertains to human RECQ1, which is important in resolving abnormal DNA structures formed during replication or homologous recombination. Shutting down the expression of RECQ1 leads to chromosomal instability and higher radiation sensitivity in cultured cells.
The validation assay was a fluorescence quenching based kinetic qHTS for RECQ1 Helicase DNA unwinding. The activity was measured as ATP-dependent separation of a 20-bp DNA duplex extended by 30-nt single-stranded tails (forked duplex). The forked DNA substrate was tagged with rhodamine fluorophore (carboxytetramethyl rhodamine, TAMRA) and BHQ-2 (Black Hole Quencher 2) dark quencher. Strand separation results in an increase in the fluorescence of TAMRA (excitation 525 nm, emission 598 nm). This substrate construct operates in a red-shifted region where very few compound library members have been noted to fluoresce (PubChem AIDs 593 and 594). An additional feature of the assay is the inclusion of 2.5 ug/ml poly (dIdC), to reduce interference by compounds such as DNA intercalators, a major source of false inhibitors.
Opher Gileadi, Structural Genomics Consortium, University of Oxford
Screening Center PI: Austin, C.P.
Screening Center: NIH Chemical Genomics Center [NCGC]
Three uL of reaction buffer (25 mM Tris-HCl (pH 8.0), 5 mM NaCl, 2 mM MgCl2, 1mM DTT, 0.01% Tween- 20, and 2.5 ug/ml poly(dI-dC), including enzyme (50 nM RECQ1T1), were dispensed into a 1536-well Greiner black assay plate via solenoid-valve based nanoliter dispensers. Compounds (23 nl each in columns 5-48) and control (23 nl each in column 2 as dose-response) were transferred via a Kalypsys pintool equipped with a 1536-pin array. The plates were incubated for 15 min at room temperature, and then 1 ul of substrates (200 nM DNA and 2 mM ATP, final concentrations) was added to start the reaction. The plate was transferred into a ViewLux high-throughput CCD imager where the reaction progress was measured in a discontinuous kinetic mode (two reads spaced 2 hours apart, with intermediate room temperature incubation of the covered assay plate) by using standard red-fluorescence optics (excitation filter 525 nm, emission filter 598 nm). Enzyme-free and vehicle (DMSO) controls were included for signal normalization.
On to `COc1ccc2c(c1)C13CCCCC1C(C2)N(C)CC3` (stereo not given), for which the Potency entry is “inactive”. Take `c1ccc2cc(CC3=NCCN3)ccc2c1`: the Potency entry was “inactive”. As to `Ic1ccccc1CNC1C2CCN(CC2)C1C(c1ccccc1)c1ccccc1` (stereo not given), the Potency result is “inactive”. The same measure for `Oc1ccc2c3c1O[C@H]1c4oc5ccccc5c4C[C@@]4(O)C(C2)N(CC2CC2)CCC314` (stereo not given in full): “inactive”; for `C=CCN1CC[C@]23c4c5ccc(O)c4O[C@H]2/C(=N/NC(=O)c2ccccc2)CC[C@@]3(O)[C@H]1C5`: “inactive”. With `CNc1ccc2oc(C[C@H]3O[C@@]4(CC[C@H]3C)O[C@H]([C@H](C)C(=O)c3ccc[nH]3)[C@H](C)C[C@H]4C)nc2c1C(=O)O` the entry was “inactive”; with `Cc1o[nH]c(=O)c1CC(N)C(=O)O` (stereo not given), “inactive”; with `CN1CC[C@@]2(C)c3cc(O)ccc3N(C)C12` (stereo not given in full), “inactive”. With `C=CCN1CC[C@]23c4c5ccc(O)c4O[C@@H]2/C(=N/N=C2\CC[C@@]4(O)C6Cc7ccc(O)c8c7[C@@]4(CCN6CC=C)[C@@H]2O8)CC[C@@]3(O)C1C5` the entry was “inactive”; with `CN(N=O)c1ccc(O)c(O)c1`, 1120 nM (active); with `C[N+]1(C)CCN(c2ccccc2)CC1`, “inactive”.

For `C[C@@H]1O[C@H](C[N+](C)(C)C)CS1`, the Potency result was “inactive”. For `CCCCCCCCCCCCCC(=O)O[C@@H]1[C@@H](C)[C@@]2(O)[C@@H](C=C(CO)C[C@@]3(O)C(=O)C(C)=C[C@@H]23)C2C(C)(C)[C@@]21OC(C)=O` (stereo not given in full), the Potency result is “inactive”. As for `Nc1ccc(CCN2CCN(c3cccc(C(F)(F)F)c3)CC2)cc1`, the Potency entry is “inactive”. The same measure for `CCCn1c(C)c(C(=O)c2ccc3ccccc3c2)c2ccccc21`: “inactive”. With `CC(=O)NBr` the entry was “inactive”. Consider `CCCN(CCC)C1Cc2cc(OC)c(OC)cc2C1`, for which the Potency entry was “inactive”. With `CC(N)Cc1c[nH]c2ccc(O)cc12` (stereo not given) the entry was “inactive”. As to `C=CCN1C[C@@H](C)N([C@H](c2ccc(C(=O)N(CC)CC)cc2)c2cccc(OC)c2)C[C@@H]1C`, the Potency entry is “inactive”. For `N[C@@H](Cn1oc(=O)[nH]c1=O)C(=O)O`, the Potency result is “inactive”. As for `CCCN1CC[C@@H]2c3cc(O)ccc3CC[C@@H]21`, the Potency result is “inactive”. For `C[N+]1(C)C2CCC1CC(OC(=O)c1c[nH]c3ccccc13)C2` (stereo not given), the Potency entry is “inactive”. The same measure for `C[C@]12Cc3cn4c(nc3C=C1CCC1C2CC[C@@]2(C)[C@H]1CC[C@@]2(O)C#N)nc1ccccc14` (stereo not given in full): “inactive”. With `NCC(O)c1cc(O)c(O)cc1F` (stereo not given) the entry was “inactive”; with `NC(C(=O)O)c1cc(=O)[nH]o1` (stereo not given), “inactive”.

As for `C[N+](C)(C)CC#CCOC(=O)Nc1cccc(Cl)c1`, the Potency result was “inactive”. With `CN1C2CCC1CC(OC(c1ccccc1)c1ccccc1N)C2` (stereo not given) the entry was “inactive”; with `NC(=O)CI`, “inactive”; with `C/C(O)=C(\C#N)C(=O)Nc1cc(Br)ccc1Br`, “inactive”. Regarding `NCCc1ccc(S(=O)(=O)F)cc1`, the Potency entry was “inactive”.

Regarding `CC(C)CC(NP(=O)(O)O[C@@H]1O[C@@H](C)[C@H](O)[C@@H](O)[C@H]1O)C(=O)NC(Cc1c[nH]c2ccccc12)C(=O)O` (stereo not given in full), the Potency entry is “inactive”. The same measure for `N[C@@]1(C(=O)O)CC[C@@H](C(=O)O)C1`: “inactive”; for `N#CC(C#N)=Cc1cc(O)c(O)c(O)c1`: “inactive”; for `NC(N)=Nc1ccc2[nH]c3c(c2c1)C[C@@]1(O)[C@H]2Cc4ccc(O)c5c4[C@@]1(CCN2CC1CC1)[C@H]3O5`: “inactive”. With `O=C(O)c1cc[c]([Hg][Cl])cc1` the entry was “inactive”; with `O=P(O)(O)C(Cl)(Cl)P(=O)(O)O`, “inactive”; with `c1ccc2c(c1)[I+]c1ccccc1-2`, “inactive”. Regarding `CC(C)(C)c1o[nH]c(=O)c1CC(N)C(=O)O` (stereo not given), the Potency result is “inactive”. The same measure for `NCCCP(=O)(O)O`: “inactive”; for `C[N+]1(C)CCOC(O)(c2ccc(-c3ccc(C4(O)C[N+](C)(C)CCO4)cc3)cc2)C1` (stereo not given): “inactive”.
